Measured values reported in the supplement of paper PMC7858590.

tested on: human monocyte-derived macrophages (polarized); test: cell shape (eccentricity) Z-score vs DMSO control; higher = more elongated, M2-like morphology; conditions: 5 µM; 24 h; macrophage state: M1-polarized (IFNg + TNFa), cytokines present during treatment
Experimental: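 Primary-screen hits were rescreened on polarized hMDMs with the differentiating cytokines (IL-4 + IL-13 or IFNg + TNFa) kept in the medium during treatment with compound at 5 uM for 24 h. The eccentricity Z-score vs DMSO wells is averaged over experiments.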

Point of comparison: `O=C1NC(=O)c2c1c1c3ccccc3[nH]c1c1[nH]c3ccccc3c21`, “cell shape (Z-score)” value 7.76. Against it:
- CCCCCCCCCCCCCC(=O)O[C@@H]1[C@@H](C)[C@@]2(O)[C@@H](C=C(CO)C[C@]3(O)C(=O)C(C)=C[C@@H]23)[C@@H]2C(C)(C)[C@]12OC(C)=O — lower, -6.25
- COc1cc2c(c(OC)c1OC)-c1ccc(OC)c(=O)cc1[C@@H](NC(C)=O)CC2 — lower, 3.12
- CNc1ccc2oc(C[C@H]3O[C@@]4(CC[C@H]3C)O[C@H]([C@H](C)C(=O)c3ccc[nH]3)[C@H](C)C[C@H]4C)nc2c1C(=O)O — lower, -11.1

same assay, conditions: 5 µM; 24 h; macrophage state: M2-polarized (IL-4 + IL-13), cytokines present during treatment

Point of comparison: `CC1=CC(=O)c2c(O)cccc2C1=O`, “cell shape (Z-score)” value 3.72. Against it:
- CCCC[C@@H](C)[C@@H](OC(=O)C[C@@H](CC(=O)O)C(=O)O)[C@H](C[C@@H](C)C[C@H](O)CCCC[C@@H](O)C[C@H](O)[C@H](C)N)OC(=O)C[C@@H](CC(=O)O)C(=O)O — lower, 2.12
- C[C@@]12C(=O)OC(=O)[C@]1(C)[C@H]1CC[C@@H]2O1 — lower, -39.6
- Cc1c(C(=O)c2cccc3ccccc23)c2cccc3c2n1[C@H](CN1CCOCC1)CO3 — lower, -6.47
